Reference: ChEMBL document CHEMBL5308504, “Tm Shift (DSF) assay results for EUbOPEN Chemogenomics Library” (2023)
Several values for one entry are separate records, joined by “and”; a condition that tells them apart may be missing. Equal entries are not always repeated.

Experiments:
[1] = molecular target: Bromodomain-containing protein 4 (Homo sapiens) (UniProt O60885); details: Compound concentration 20.0 uM, Protein concentration 2.0 uM, Result type QC Liability
[2] = molecular target: T1, Transcription intermediary factor 1-alpha (Homo sapiens) (UniProt O15164); details: Compound concentration 20.0 uM, Protein concentration 2.0 uM, Result type QC Liability
T1 sequence (whole entry): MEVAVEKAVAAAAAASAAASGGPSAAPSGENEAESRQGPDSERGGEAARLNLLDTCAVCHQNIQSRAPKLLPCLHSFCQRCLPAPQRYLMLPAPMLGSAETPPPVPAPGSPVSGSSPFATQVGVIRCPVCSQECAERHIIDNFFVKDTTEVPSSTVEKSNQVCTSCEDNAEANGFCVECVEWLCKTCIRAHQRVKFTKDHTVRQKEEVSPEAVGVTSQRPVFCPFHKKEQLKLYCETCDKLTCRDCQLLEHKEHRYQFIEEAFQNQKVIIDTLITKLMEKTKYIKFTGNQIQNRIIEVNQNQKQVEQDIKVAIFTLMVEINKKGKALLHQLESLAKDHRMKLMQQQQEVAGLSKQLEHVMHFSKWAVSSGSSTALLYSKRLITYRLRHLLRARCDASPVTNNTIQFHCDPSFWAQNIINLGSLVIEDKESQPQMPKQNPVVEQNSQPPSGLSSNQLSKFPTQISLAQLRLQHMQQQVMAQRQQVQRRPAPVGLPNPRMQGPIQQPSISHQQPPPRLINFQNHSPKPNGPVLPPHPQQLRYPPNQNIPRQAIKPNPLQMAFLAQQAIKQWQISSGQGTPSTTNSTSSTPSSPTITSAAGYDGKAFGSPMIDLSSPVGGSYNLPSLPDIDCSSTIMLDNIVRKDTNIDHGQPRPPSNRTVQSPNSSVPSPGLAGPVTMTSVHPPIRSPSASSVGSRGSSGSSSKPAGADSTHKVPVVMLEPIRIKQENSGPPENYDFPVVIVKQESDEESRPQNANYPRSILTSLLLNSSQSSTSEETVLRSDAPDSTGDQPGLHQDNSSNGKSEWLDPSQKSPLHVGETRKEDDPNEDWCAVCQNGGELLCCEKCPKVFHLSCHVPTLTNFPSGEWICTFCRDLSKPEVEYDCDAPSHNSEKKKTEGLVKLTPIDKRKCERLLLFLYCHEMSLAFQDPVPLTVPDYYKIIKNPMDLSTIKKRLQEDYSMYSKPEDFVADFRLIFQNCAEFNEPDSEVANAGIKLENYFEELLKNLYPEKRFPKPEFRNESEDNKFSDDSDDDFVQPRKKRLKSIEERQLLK

Compound | ΔTm [1] | ΔTm [2]
CC#CC(=O)N1CCN(c2nc(-c3ccc(Oc4ccccc4)cc3)c(C(N)=O)s2)CC1 | -3.96 °C | -3.1 °C
Cn1cc(-c2ccc(-c3cncc(Cl)c3N3CCC4(CCNC4=O)CC3)cc2)cn1 | 0.07 °C | -2 °C
CN1CCN(c2ccnc(NCCc3ccccc3)n2)CC1 | -0.31 °C | -0.99 °C
Nc1ncnc2c1c(COc1cccc(Cl)c1)nn2C1CCOCC1 | -0.35 °C | -2.38 °C
Cc1cc(OCc2nc3ccccc3s2)ccc1NC(=O)Nc1ccc(Cl)c(Cl)c1 | 0.28 °C | -0.82 °C
C[S+](C)[O-] | 0 °C (2×) and -2.05 °C | 0 °C (2×) and -2.19 °C
CC(C)S(=O)(=O)c1ccccc1Nc1nc(N[C@@H]2CCCN(CCCCCCCNC(=O)COc3cccc4c3C(=O)N(C3CCC(=O)N(C)C3=O)C4=O)C2)ncc1Cl (some centres not stated) | -2.43 °C | -1.22 °C
CN1Cc2nccc(-c3cn(C)nc3-c3ccc(F)cc3)c2C1=O | -1.27 °C | -1.67 °C
Cc1cc([N+](=O)[O-])c(NS(=O)(=O)c2cccc(C(=O)O)c2)cc1-c1cccnc1 | -0.44 °C | -2.82 °C
Cc1cc(-c2ccnc(Nc3cnn(C)c3)n2)ccc1CNC(=O)N1CC(OC(C)C)C1 | -2.36 °C | 0.22 °C
Cn1cnc(Cn2ccc3ccc(CNCc4[nH]c5ccccc5c4[C@H]4NC(=O)c5ccc(O)cc54)cc32)c1 | 0.36 °C | 0.2 °C
CCCCCNC(=O)N1CCC(CN(Cc2ccc(Cl)cc2)Cc2ccc([N+](=O)[O-])s2)C1 (configuration not stated) | -2.51 °C | -3.43 °C
COCCCS(=O)(=O)c1cc(C)c(-c2ccc(F)c3c2CC[C@H]3Oc2ccc3c(c2)OC[C@H]3CC(=O)O)c(C)c1 | -0.25 °C | -0.22 °C
CC(=O)Oc1ccc2c(c1)[C@@]1(C)CCC[C@](C)(C(=O)OC(=O)[C@@]3(C)CCC[C@]4(C)c5cc(OC(C)=O)ccc5CC[C@@H]34)[C@@H]1CC2 | -2.81 °C | -3.04 °C
O=C(O)c1cccc(C2=C(c3cc(Cl)ccc3OCc3ccc(F)cc3F)CCC2)n1 | -0.65 °C | -2.91 °C
CC(C(=O)Nc1cc(C#N)ccc1CCCC(=O)O)c1ccc(F)c2ccccc12 (configuration not stated) | -0.24 °C | -1.35 °C
CS(=O)(=O)CCNCc1ccc(-c2ccc3ncnc(Nc4ccc(OCc5cccc(F)c5)c(Cl)c4)c3c2)o1 | -2.54 °C | -3.02 °C
COc1ccc(S(=O)(=O)N2CCOCC2)cc1Nc1ccc2c(n1)N(C1CCOCC1)[C@H](C)C(=O)N2C | 5.07 °C | -1.05 °C
Cc1cc(C)nc(Nc2ncc(C(=O)NCCc3c(C)[nH]c4ccccc34)cn2)c1 | -0.8 °C | -1.3 °C
CCS(=O)(=O)c1cc2cc(C[C@@](O)(CC(C)(C)c3ccc(F)cc3C(N)=O)C(F)(F)F)[nH]c2cn1 | 0.67 °C and -0.3 °C | 0.3 °C and -2.64 °C
C[C@H](CCC(=O)O)[C@H]1CC[C@H]2[C@@H]3CC[C@@H]4C[C@H](O)CC[C@]4(C)[C@H]3C[C@H](O)[C@]12C | -3.05 °C | -3.23 °C
COCCN(C)c1ccc(NC(=O)/C=C(\C)c2ccc3ccccc3c2)c(C(=O)O)c1 | -1.96 °C | -0.91 °C
COc1cc(Oc2nc(-c3ccc(NC(=O)C4CCOC4)cc3)nn3c(C)nc(C)c23)cc(OC)c1OC (configuration not stated) | -1.75 °C | 0.42 °C
CC[C@@H](CO)Nc1nc(Nc2cccc(NC(=O)C(C)(C)C)c2)ncc1F | -2.22 °C | 0.33 °C
CCc1cnn2c(NCc3ccc[n+]([O-])c3)cc(N3CCCCC3CCO)nc12 (configuration not stated) | -0.63 °C | -2.72 °C
CCO[C@@H](Cc1ccc(OCCc2ccc(OS(C)(=O)=O)cc2)cc1)C(=O)O | -0.9 °C | -3.53 °C
